Test results published in PubChem BioAssay (NCATS).
Records with an inconclusive call do not appear. Where a call stands in place of a potency, no number is given. Activity calls are given as the source filed them. Calls come from the whole dose curve; as a rule, active = well fitted cell-killing curve with a large enough effect; inconclusive = small, poorly fitted or top-dose-only effect, or effect the other way; inactive = flat fitted curve, though single readings scatter. *1 amine or outer side, *2 acyl side, *3 side chain or, on linkers, in order; H or OH if unused. Where a SMILES comes first, the peptide text is derived from it. [ ]: non-standard residue; d: D form. The star is where a group is joined. X13 = O=C(C(CC(O)CO)O[*:1])[*:2]; NMeV = CN[CH](C(=O)O)C(C)C; βNA = c1ccc2cc(N*)ccc2c1; Cbz = O=C(OCc1ccccc1)*; NMeA = CN[CH](C)C(=O)O; βAla = NCCC(=O)O

System: PA-1
Test: Primary qHTS to identify gynecologic anti-cancer compounds using libraries of approved drugs and bioactive compounds (AID 1345084); note: nearly all actives have a fitted effect of over 55% in size
Conditions: Gynecologic cancer cell panel viability, ATPlite luminescence, 48 h; series mostly up to 57.5 µM
In short: (§1)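 Cells, 1,000 per well, plated 16 h, then exposed 48 h at 37 C to compounds. Viability by ATPlite luminescence after 15 min at room temperature.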

Structure (SMILES)	Potency	activity change, negative = cytotoxicity
O=C(Nc1cc(-c2ccccc2)nn1-c1ccccc1F)c1ccc([N+](=O)[O-])cc1	inactive	
Cc1sc(C)c(C(=O)NC2(c3ccc(C(=O)O)cc3)CC2)c1Cc1ccc(C(F)(F)F)cc1	inactive	
COc1cc([C@@H](O[C@@H]2O[C@H](CO)[C@@H](O)[C@H](O)[C@H]2O)[C@@H]2CO[C@H](c3ccc(O)c(OC)c3)[C@H]2CO)ccc1O	inactive	
CC(C)NC(=O)c1ccc(C#Cc2ccncc2)cn1	inactive	
O=C(O)CC/C=C\C[C@H]1CO[C@@H](c2ccccc2Cl)O[C@H]1c1ccccc1O	inactive	
CC(C)=CCc1cc(O[C@@H]2O[C@H](CO[C@@H]3OC[C@](O)(CO)[C@H]3O)[C@@H](O)[C@H](O)[C@H]2O)ccc1O	inactive	
CC1(C)[C@@H]2CC=C(CO[C@@H]3O[C@H](CO[C@@H]4OC[C@H](O)[C@H](O)[C@H]4O)[C@@H](O)[C@H](O)[C@H]3O)[C@H]1C2	inactive	
COc1ccc(C2C(C(=O)O)C(C(=O)O)C2c2ccc(OC)cc2O[C@@H]2O[C@H](CO)[C@@H](O)[C@H](O)[C@H]2O)c(O[C@@H]2O[C@H](CO)[C@@H](O)[C@H](O)[C@H]2O)c1 (stereo partly drawn)	inactive	
C=C(C)C1CCC2(C(=O)OC3OC(COC4OC(CO)C(O)C(O)C4O)C(OC4OC(C)C(O)C(O)C4O)C(O)C3O)CCC3(C(=O)O)C(CCC4C5(C)CCC(=O)C(C)(C)C5CCC43C)C12 (stereo not drawn)		8.9% [at 11.6 µM] (inactive)
CC1=C(CC/C(C)=C/C(=O)O)[C@@]2(C)CCCC(C)(C)C2CC1=O (stereo partly drawn)	inactive	
C[C@]12CCC[C@](C)(C(=O)O)C1[C@@H](O)[C@@H](O)C13CC(CCC12)C(CO)(O[C@@H]1O[C@H](CO)[C@@H](O)[C@H](O)[C@H]1O)C3 (stereo partly drawn)	inactive	
COc1cc(O)cc(C)c1C(=O)O[C@H]1[C@@H](O)[C@@H](n2ccc(=O)[nH]c2=O)O[C@@H]1CO	inactive	
C=C1C(=O)O[C@@H]2C[C@]3(C)[C@@H](CCC(C)=O)[C@@H]3C[C@H]12	inactive	
C=C1CC[C@@]2(OC1)O[C@H]1CC3[C@@H]4CC=C5C[C@@H](O)C[C@@H](O[C@@H]6OC[C@H](O)[C@H](O)[C@H]6O[C@@H]6O[C@@H](C)[C@H](O)[C@@H](O)[C@H]6O)[C@]5(C)C4CC[C@]3(C)[C@H]1[C@@H]2C (stereo partly drawn)	inactive	
C/C=C(\C)C(=O)OCC1OC(OCC2OC(OC3(CO)OC(CO)C(O)C3O)C(O)C(O)C2O)C(O)C(O)C1O (stereo not drawn)	inactive	
COC(=O)C1=CO[C@@H](O[C@@H]2O[C@H](CO)[C@@H](O)[C@H](O)[C@H]2O)/C(=C\CO)[C@@H]1CC(=O)OCCc1ccc(O)cc1	inactive	
CCC(C)C1NC(=O)C2CCCN2C(=O)C(CC(O)CO)OC(=O)CCNC(=O)C(C)N(C)C(=O)C(C(C)C)N(C)C1=O (stereo not drawn) (cyclo([X13]PI[NMeV][NMeA][βAla]); configuration not given here)	inactive	
O=C(C[C@@H]1C(C(=O)O)=CO[C@@H](O[C@@H]2O[C@H](CO)[C@@H](O)[C@H](O)[C@H]2O)/C1=C\CO)OCCc1ccc(O)cc1	inactive	
COC(=O)[C@H](O)[C@H]1C(C)(C)[C@H](OC(C)=O)[C@@]2(O)C(=O)[C@]1(C)C1CC[C@]3(C)C(CC(=O)O[C@H]3c3ccoc3)[C@]13O[C@@H]32 (stereo partly drawn)	inactive	
CC(=O)c1c(C)cccc1O[C@@H]1O[C@H](CO)[C@@H](O)[C@H](O)[C@H]1O	inactive	
C/C=C(\C)C(=O)OC1CC2C(CC=C3CC(OC4CC(OC)C(OC5CC(OC)C(OC6CC(OC)C(OC7CC(OC)C(OC8CC(OC)C(OC9OC(CO)C(O)C(O)C9O)C(C)O8)C(C)O7)C(C)O6)C(C)O5)C(C)O4)CCC32C)C2(O)CCC(C(C)=O)C12C (stereo not drawn)		-0.231% [at 6.55 µM] (inactive)
COc1ccc2[nH]c(S(=O)Cc3ncc(C)c(OC)c3C)nc2c1 (stereo not drawn)	inactive	
COc1cc(C)c(C(=O)OC2C(C)OC(OC3CCC(C)C4C3C=C(C)C3/C(C)=C\CC/C(C)=C/C5(C)C=C(C(=O)O)C(C)CC56OC(=O)/C(=C(\O)C34C)C6=O)C(O)C2O)c(OC)c1 (stereo not drawn)		-4.04% [at 11.6 µM] (inactive)
COc1ccc(/C=C/C(=O)O[C@@H]2[C@@H](O[C@@H]3O[C@H](CO)[C@@H](O)[C@H](O)[C@H]3O)[C@@H](O)[C@H](O[C@H]3C4C=CO[C@@H](O[C@@H]5O[C@H](CO)[C@@H](O)[C@H](O)[C@H]5O)C4[C@@]4(CO)O[C@@H]34)O[C@H]2C)cc1 (stereo partly drawn)		-1.37% [at 11.6 µM] (inactive)
CC(C)C1NC(=O)C(CC2(O)c3ccccc3N3C(=O)C(Cc4ccccc4)NC32)NC1=O (stereo not drawn)	inactive	

System: SKOV3
Test: as above
Conditions: Gynecologic cancer cell panel viability, ATPlite luminescence, 48 h; series mostly up to 57.5 µM
In short: as §1

Structure (SMILES)	Potency	activity change, negative = cytotoxicity
NC(N)=NCCC[C@H](NC(=O)c1sccc1NS(=O)(=O)c1cccc2nsnc12)C(=O)O	inactive	
Nc1ccc(-n2nc(C(F)(F)F)cc2C(F)(F)F)cc1	inactive	
C[C@H](O)C(O)(C(=O)OCc1ccccc1NC(=O)CCC(N)C(=O)O)[C@H](C)O (stereo partly drawn)	inactive	
CC[C@H](NC(=O)c1c(O)c(-c2ccccc2)nc2ccccc12)c1ccccc1	inactive	
CC/C=C/C(O)C(O)C1=C(C)C(=O)C2(O1)C(=O)NC(OC)(C(=O)c1ccccc1)C2O (stereo not drawn)	inactive	
Fc1cccc(CN(C2=NCCN2)c2c(Cl)cccc2Cl)c1	inactive	
O=C(O)CCc1cccc(O)c1O[C@@H]1O[C@H](CO)[C@@H](O)[C@H](O)[C@H]1O	inactive	
CCC(C)/C=C(C)/C=C/C1=CC2=CC(=O)C(C)(O)C(OC(C)=O)C2CO1 (stereo not drawn)	inactive	
CC1CC(O)/C=C/C(O)/C=C\C(=O)O1 (stereo not drawn)	inactive	
CC(C)CC(NC(=O)OCc1ccccc1)C(=O)NC(CC(C)C)C(=O)NC(CCC(=O)O)C(=O)Nc1ccc2ccccc2c1 (stereo not drawn) (Cbz-Leu-Leu-Glu-βNA; configuration not given here)	inactive	
COCc1c(O)c(C(=O)O)c(C)c2c1OC(=O)c1c(C)cc(O)c(CO)c1O2	inactive	
C=C(C(=O)O)C1CC(O)C2(C)CCCC(C)(O)C2C1 (stereo not drawn)	inactive	
C=C[C@H]1[C@H](O[C@@H]2O[C@H](CO)[C@@H](O)[C@H](OC(=O)/C=C/c3ccc(O)c(OC)c3)[C@H]2O)OC=C2C(=O)OCC[C@]21O	inactive	
COC(=O)C1(O)C(OC(C)=O)CCC2C3(CC(c4ccoc4)OC3=O)C(C)=CCC21C(=O)OC (stereo not drawn)	inactive	
O=C(Nc1cc(-c2ccccc2)nn1-c1ccccc1F)c1ccc([N+](=O)[O-])cc1	inactive	
Cc1sc(C)c(C(=O)NC2(c3ccc(C(=O)O)cc3)CC2)c1Cc1ccc(C(F)(F)F)cc1	inactive	
COc1cc([C@@H](O[C@@H]2O[C@H](CO)[C@@H](O)[C@H](O)[C@H]2O)[C@@H]2CO[C@H](c3ccc(O)c(OC)c3)[C@H]2CO)ccc1O	inactive	

Structure (SMILES)	Potency	activity change, negative = cytotoxicity
CC(C)NC(=O)c1ccc(C#Cc2ccncc2)cn1	inactive	
O=C(O)CC/C=C\C[C@H]1CO[C@@H](c2ccccc2Cl)O[C@H]1c1ccccc1O	inactive	
CC(C)=CCc1cc(O[C@@H]2O[C@H](CO[C@@H]3OC[C@](O)(CO)[C@H]3O)[C@@H](O)[C@H](O)[C@H]2O)ccc1O	inactive	
CC1(C)[C@@H]2CC=C(CO[C@@H]3O[C@H](CO[C@@H]4OC[C@H](O)[C@H](O)[C@H]4O)[C@@H](O)[C@H](O)[C@H]3O)[C@H]1C2	inactive	
COc1ccc(C2C(C(=O)O)C(C(=O)O)C2c2ccc(OC)cc2O[C@@H]2O[C@H](CO)[C@@H](O)[C@H](O)[C@H]2O)c(O[C@@H]2O[C@H](CO)[C@@H](O)[C@H](O)[C@H]2O)c1 (stereo partly drawn)	inactive	
C=C(C)C1CCC2(C(=O)OC3OC(COC4OC(CO)C(O)C(O)C4O)C(OC4OC(C)C(O)C(O)C4O)C(O)C3O)CCC3(C(=O)O)C(CCC4C5(C)CCC(=O)C(C)(C)C5CCC43C)C12 (stereo not drawn)		-6.38% [at 11.6 µM] (inactive)
CC1=C(CC/C(C)=C/C(=O)O)[C@@]2(C)CCCC(C)(C)C2CC1=O (stereo partly drawn)	inactive	
C[C@]12CCC[C@](C)(C(=O)O)C1[C@@H](O)[C@@H](O)C13CC(CCC12)C(CO)(O[C@@H]1O[C@H](CO)[C@@H](O)[C@H](O)[C@H]1O)C3 (stereo partly drawn)	inactive	
COc1cc(O)cc(C)c1C(=O)O[C@H]1[C@@H](O)[C@@H](n2ccc(=O)[nH]c2=O)O[C@@H]1CO	inactive	
C=C1C(=O)O[C@@H]2C[C@]3(C)[C@@H](CCC(C)=O)[C@@H]3C[C@H]12	inactive	
C=C1CC[C@@]2(OC1)O[C@H]1CC3[C@@H]4CC=C5C[C@@H](O)C[C@@H](O[C@@H]6OC[C@H](O)[C@H](O)[C@H]6O[C@@H]6O[C@@H](C)[C@H](O)[C@@H](O)[C@H]6O)[C@]5(C)C4CC[C@]3(C)[C@H]1[C@@H]2C (stereo partly drawn)	inactive	
C/C=C(\C)C(=O)OCC1OC(OCC2OC(OC3(CO)OC(CO)C(O)C3O)C(O)C(O)C2O)C(O)C(O)C1O (stereo not drawn)	inactive	
COC(=O)C1=CO[C@@H](O[C@@H]2O[C@H](CO)[C@@H](O)[C@H](O)[C@H]2O)/C(=C\CO)[C@@H]1CC(=O)OCCc1ccc(O)cc1	inactive	
CCC(C)C1NC(=O)C2CCCN2C(=O)C(CC(O)CO)OC(=O)CCNC(=O)C(C)N(C)C(=O)C(C(C)C)N(C)C1=O (stereo not drawn) (cyclo([X13]PI[NMeV][NMeA][βAla]); configuration not given here)	inactive	
O=C(C[C@@H]1C(C(=O)O)=CO[C@@H](O[C@@H]2O[C@H](CO)[C@@H](O)[C@H](O)[C@H]2O)/C1=C\CO)OCCc1ccc(O)cc1	inactive	
COC(=O)[C@H](O)[C@H]1C(C)(C)[C@H](OC(C)=O)[C@@]2(O)C(=O)[C@]1(C)C1CC[C@]3(C)C(CC(=O)O[C@H]3c3ccoc3)[C@]13O[C@@H]32 (stereo partly drawn)	inactive	
